Measurements published in PMC8384837, “Expanding the binding specificity for RNA recognition by a PUF domain”.
Where a chain is given by its changes, count along the chain named.

Experiments:
Test in all cases: yeast three-hybrid, YBZ-1, SC-Leu-His + 0.5 mM 3-AT, 4 days
Conditions in all cases: tags: N-Gal4 AD-HA kept; label: inside an RPR1-promoter hybrid RNA with tandem MS2 sites; ssRNA
[1] = biological target: PUM1 PUF domain R4-PFR (Homo sapiens, UniProt Q14671 828-1176, N971P;H972F;Q975R)
Summary of the method: (§1)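 The interaction score is the logarithmic change in variant frequency from input to selection. It uses log2, with a pseudocount of 1 for absent variants, and frequencies came from PCR-amplified, Illumina-sequenced repeat regions. The libraries were Pumilio-1 PUF domains randomized at the three base-contacting residues per repeat, co-expressed with matching RNA elements in strain YBZ-1 (LexA–MS2 coat fusion, HIS3 reporter). Plating lasted four days on SC-Leu (input) or SC-Leu-His + 0.5 mM 3-AT (selection).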

[2] = biological target: PUM1 PUF domain R7-GVN (Homo sapiens, UniProt Q14671 828-1176, S1079G;N1080V;E1083N)
Summary of the method: as §1

[3] = biological target: PUM1 PUF domain R5-GFL (Homo sapiens, UniProt Q14671 828-1176, C1007G;R1008F;Q1011L)
Summary of the method: as §1

[4] = biological target: T1, PUM1 PUF domain R6-RWT (Homo sapiens, UniProt Q14671 828-1176, N1043R;Y1044W;Q1047T)
T1 sequence: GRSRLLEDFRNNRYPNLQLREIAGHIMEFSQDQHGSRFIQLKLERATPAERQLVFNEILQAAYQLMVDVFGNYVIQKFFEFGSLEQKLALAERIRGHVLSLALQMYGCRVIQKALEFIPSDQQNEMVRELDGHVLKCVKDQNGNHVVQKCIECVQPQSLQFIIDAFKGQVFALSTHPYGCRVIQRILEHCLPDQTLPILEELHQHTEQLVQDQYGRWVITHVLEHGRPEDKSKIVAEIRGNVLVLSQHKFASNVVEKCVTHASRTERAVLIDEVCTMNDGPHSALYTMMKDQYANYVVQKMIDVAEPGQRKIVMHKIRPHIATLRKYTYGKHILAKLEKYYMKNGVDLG
Summary of the method: as §1

[5] = biological target: T2, PUM1 PUF domain R6-CWG (Homo sapiens, UniProt Q14671 828-1176, N1043C;Y1044W;Q1047G)
T2 sequence: T1 sequence with R216C, T220G
Summary of the method: as §1

[6] = biological target: PUM1 PUF domain R5-KNC (Homo sapiens, UniProt Q14671 828-1176, C1007K;R1008N;Q1011C)
Summary of the method: as §1

[7] = biological target: PUM1 PUF domain R5-RCR (Homo sapiens, UniProt Q14671 828-1176, C1007R;R1008C;Q1011R)
Summary of the method: as §1

[8] = biological target: PUM1 PUF domain R5-CAR (Homo sapiens, UniProt Q14671 828-1176, R1008A;Q1011R)
Summary of the method: as §1

[9] = biological target: PUM1 PUF domain R7-KFF (Homo sapiens, UniProt Q14671 828-1176, S1079K;N1080F;E1083F)
Summary of the method: as §1

[10] = biological target: PUM1 PUF domain R3-ARR (Homo sapiens, UniProt Q14671 828-1176, C935A;Q939R)
Summary of the method: as §1

[11] = biological target: PUM1 PUF domain R3-RRM (Homo sapiens, UniProt Q14671 828-1176, C935R;Q939M)
Summary of the method: as §1

[12] = biological target: PUM1 PUF domain R1-RHV (Homo sapiens, UniProt Q14671 828-1176, S863R;R864H;Q867V)
Summary of the method: as §1

[13] = biological target: PUM1 PUF domain R1-KDL (Homo sapiens, UniProt Q14671 828-1176, S863K;R864D;Q867L)
Summary of the method: as §1

[14] = biological target: PUM1 PUF domain R8-PFQ (Homo sapiens, UniProt Q14671 828-1176, N1122P;Y1123F)
Summary of the method: as §1

[15] = biological target: PUM1 PUF domain R8-RRP (Homo sapiens, UniProt Q14671 828-1176, N1122R;Y1123R;Q1126P)
Summary of the method: as §1

[16] = biological target: PUM1 PUF domain R1-HGR (Homo sapiens, UniProt Q14671 828-1176, S863H;R864G;Q867R)
Summary of the method: as §1

[17] = biological target: PUM1 PUF domain R4-WAR (Homo sapiens, UniProt Q14671 828-1176, N971W;H972A;Q975R)
Summary of the method: as §1

[18] = biological target: PUM1 PUF domain R3-WCM (Homo sapiens, UniProt Q14671 828-1176, C935W;R936C;Q939M)
Summary of the method: as §1

[19] = biological target: PUM1 PUF domain R3-GYD (Homo sapiens, UniProt Q14671 828-1176, C935G;R936Y;Q939D)
Summary of the method: as §1

[20] = biological target: T3, PUM1 PUF domain R6-HYS (Homo sapiens, UniProt Q14671 828-1176, N1043H;Q1047S)
T3 sequence: T1 sequence with R216H, W217Y, T220S
Summary of the method: as §1

“GGCUAGAACUAGUGGAUCCCCCGGCGCCCGGCGGCUCGAGCCCGGGUAAGUGUAUAUAGUCUGCAUGCCGCCGGGCGCCAUGCCUGCAGGUCGACUCUAGAAAACAUG” was tested, and the binding signal [1] was 4.81 log2 enrichment (interaction score).

For “GGCUAGAACUAGUGGAUCCCCCGGCGCCCGGCGGCUCGAGCCCGGGUAAGUUUAAAUAGUCUGCAUGCCGCCGGGCGCCAUGCCUGCAGGUCGACUCUAGAAAACAUG”, the binding signal [2] was 3.93 log2 enrichment (interaction score).

For “GGCUAGAACUAGUGGAUCCCCCGGCGCCCGGCGGCUCGAGCCCGGGUAAGUGUGAAUAGUCUGCAUGCCGCCGGGCGCCAUGCCUGCAGGUCGACUCUAGAAAACAUG”, the binding signal [3] was 1.77 log2 enrichment (interaction score).

With “GGCUAGAACUAGUGGAUCCCCCGGCGCCCGGCGGCUCGAGCCCGGGUAAGUGAAAAUAGUCUGCAUGCCGCCGGGCGCCAUGCCUGCAGGUCGACUCUAGAAAACAUG” the binding signal [4] was 3.03 log2 enrichment (interaction score) and the binding signal [5] was 4.54 log2 enrichment (interaction score).

In the case of “GGCUAGAACUAGUGGAUCCCCCGGCGCCCGGCGGCUCGAGCCCGGGUAAGUGUUAAUAGUCUGCAUGCCGCCGGGCGCCAUGCCUGCAGGUCGACUCUAGAAAACAUG”, the binding signal [6] is reported as 4.22 log2 enrichment (interaction score), the binding signal [3] is reported as 5.05 log2 enrichment (interaction score) and the binding signal [7] is reported as 2.8 log2 enrichment (interaction score).

In the case of “GGCUAGAACUAGUGGAUCCCCCGGCGCCCGGCGGCUCGAGCCCGGGUAAGUGUCAAUAGUCUGCAUGCCGCCGGGCGCCAUGCCUGCAGGUCGACUCUAGAAAACAUG”, the binding signal [7] is reported as 3.99 log2 enrichment (interaction score) and the binding signal [8] is reported as 4.28 log2 enrichment (interaction score).

“GGCUAGAACUAGUGGAUCCCCCGGCGCCCGGCGGCUCGAGCCCGGGUAAGUCUAAAUAGUCUGCAUGCCGCCGGGCGCCAUGCCUGCAGGUCGACUCUAGAAAACAUG” was tested, and the binding signal [9] was 2.82 log2 enrichment (interaction score).

In the case of “GGCUAGAACUAGUGGAUCCCCCGGCGCCCGGCGGCUCGAGCCCGGGUAAGUGUAAUUAGUCUGCAUGCCGCCGGGCGCCAUGCCUGCAGGUCGACUCUAGAAAACAUG”, the binding signal [10] is reported as 3.37 log2 enrichment (interaction score) and the binding signal [11] is reported as 3.06 log2 enrichment (interaction score).

“GGCUAGAACUAGUGGAUCCCCCGGCGCCCGGCGGCUCGAGCCCGGGUAAGUGUAAAUCGUCUGCAUGCCGCCGGGCGCCAUGCCUGCAGGUCGACUCUAGAAAACAUG” was tested, and the binding signal [12] was 1.47 log2 enrichment (interaction score) and the binding signal [13] was 0.72 log2 enrichment (interaction score).

“GGCUAGAACUAGUGGAUCCCCCGGCGCCCGGCGGCUCGAGCCCGGGUAAGCGUAAAUAGUCUGCAUGCCGCCGGGCGCCAUGCCUGCAGGUCGACUCUAGAAAACAUG” was tested, and the binding signal [14] was 3.59 log2 enrichment (interaction score) and the binding signal [15] was 4.45 log2 enrichment (interaction score).

“GGCUAGAACUAGUGGAUCCCCCGGCGCCCGGCGGCUCGAGCCCGGGUAAGUGUAAAUUGUCUGCAUGCCGCCGGGCGCCAUGCCUGCAGGUCGACUCUAGAAAACAUG” was tested, and the binding signal [12] was 2.89 log2 enrichment (interaction score), the binding signal [16] was 2.93 log2 enrichment (interaction score) and the binding signal [13] was 3.53 log2 enrichment (interaction score).

In the case of “GGCUAGAACUAGUGGAUCCCCCGGCGCCCGGCGGCUCGAGCCCGGGUAAGUGUACAUAGUCUGCAUGCCGCCGGGCGCCAUGCCUGCAGGUCGACUCUAGAAAACAUG”, the binding signal [1] is reported as 6.57 log2 enrichment (interaction score) and the binding signal [17] is reported as 3.19 log2 enrichment (interaction score).

For “GGCUAGAACUAGUGGAUCCCCCGGCGCCCGGCGGCUCGAGCCCGGGUAAGUGUAAGUAGUCUGCAUGCCGCCGGGCGCCAUGCCUGCAGGUCGACUCUAGAAAACAUG”, the binding signal [10] was 1.41 log2 enrichment (interaction score), the binding signal [18] was 4.19 log2 enrichment (interaction score) and the binding signal [19] was 5.08 log2 enrichment (interaction score).

With “GGCUAGAACUAGUGGAUCCCCCGGCGCCCGGCGGCUCGAGCCCGGGUAAGUAUAAAUAGUCUGCAUGCCGCCGGGCGCCAUGCCUGCAGGUCGACUCUAGAAAACAUG” the binding signal [9] was 3.16 log2 enrichment (interaction score).

In the case of “GGCUAGAACUAGUGGAUCCCCCGGCGCCCGGCGGCUCGAGCCCGGGUAAGUGUAAAUAGUCUGCAUGCCGCCGGGCGCCAUGCCUGCAGGUCGACUCUAGAAAACAUG”, the binding signal [20] is reported as 3.52 log2 enrichment (interaction score), the binding signal [3] is reported as 3.65 log2 enrichment (interaction score) and the binding signal [10] is reported as 2.49 log2 enrichment (interaction score). The binding signal [1] was 1.61 log2 enrichment (interaction score), the binding signal [14] was 2.66 log2 enrichment (interaction score) and the binding signal [5] was 3.03 log2 enrichment (interaction score). The binding signal [17] was 1.01 log2 enrichment (interaction score) and the binding signal [15] was 2.63 log2 enrichment (interaction score).
